Results: PubChem BioAssay
Activity calls are given as the source filed them. Unless noted, no rule for the calls is given here.

Legend:
[1] = system: Wnt5a (protein binding on small-molecule microarray); assay: Wnt5a binders on small-molecule microarray, primary screen, biophysical, 635/667 nm fluorescence (AID 1142); conditions: 635 nm fluorescence, higher = more signal;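 also: fluorescence read at 667 nm with signal to noise per printed feature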
[2] = cell viability in Huh7 cells, primary screen, cytotoxicity control for HCV replication inhibitor project, CellTiter-Glo luminescence, basal, 48 h (AID 1143); conditions: Huh7 HCV replicon, higher = more signal, called active from +8 up or from −8 down;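 also: Huh7 hepatoma cells carrying a hepatitis C replication reporter with no stimulus; test concentration not given here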
[3] = P. aeruginosa biofilm formation inhibitors, primary screen, PAO1 strain, BacTiter-Glo luminescence, LB-PBS (AID 1144); conditions: 12 h, higher = more signal
[4] = CREB reporter modulators without forskolin, primary screen, cell-based, PC12, CRE-LacZ reporter, unstimulated (AID 1145); conditions: no forskolin, luminescence, 4.5 h, higher = more signal, called active from +8 up or from −8 down
[5] = CREB reporter modulators under forskolin, primary screen, cell-based, PC12, CRE-LacZ reporter, forskolin-stimulated (AID 1146); conditions: luminescence, 4.5 h, higher = more signal, called active from +8 up or from −8 down;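 also: PC12 cells with 6xCRE LacZ reporter stimulated by forskolin 10 µM; beta-galactosidase reporter signal reflecting CREB driven transcription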
[6] = molecular target: Streptavidin (Streptomyces avidinii) (UniProt P22629); assay: streptavidin binders on small-molecule microarray, primary screen, artefact control for SMM compound annotation, biophysical, 635/667 nm fluorescence (AID 1147); conditions: streptavidin binding, higher = more signal;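 also: signal reflects streptavidin binding to arrayed compounds as a control protein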
Streptavidin (Streptomyces avidinii), sequence (P22629 whole entry, looked up): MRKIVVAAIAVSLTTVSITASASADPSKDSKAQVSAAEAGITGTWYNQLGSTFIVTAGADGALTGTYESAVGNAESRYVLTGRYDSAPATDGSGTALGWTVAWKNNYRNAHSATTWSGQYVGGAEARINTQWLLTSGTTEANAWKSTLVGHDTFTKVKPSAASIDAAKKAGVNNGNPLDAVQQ

[7] = small-molecule binders of probe aInhba, primary screen, biochemical, small-molecule microarray, 635/667 nm fluorescence (AID 1148); conditions: higher = more signal;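 also: score merges 667nm spot fluorescence with signal-to-noise for antibody binding to printed compounds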
Torsin-1A (Homo sapiens) [8] = molecular target: Torsin-1A (Homo sapiens) (UniProt O14656); assay: torsin A binders from cell lysate, primary screen, small-molecule microarray, wild-type, 635/667 nm (AID 1149); conditions: COS7 hTOR1A-WT lysate, 635 nm fluorescence, higher = more signal
Torsin-1A (Homo sapiens), sequence (O14656 whole entry, looked up): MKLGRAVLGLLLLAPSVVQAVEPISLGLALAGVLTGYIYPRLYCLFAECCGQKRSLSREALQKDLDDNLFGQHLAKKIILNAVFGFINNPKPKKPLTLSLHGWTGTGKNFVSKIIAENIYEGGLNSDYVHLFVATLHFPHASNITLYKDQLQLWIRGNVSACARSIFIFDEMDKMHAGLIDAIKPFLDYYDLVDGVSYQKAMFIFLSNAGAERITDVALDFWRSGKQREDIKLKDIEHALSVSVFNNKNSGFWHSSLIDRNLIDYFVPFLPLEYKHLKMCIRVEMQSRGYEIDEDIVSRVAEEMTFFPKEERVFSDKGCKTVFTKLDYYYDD

Torsin-1A (Homo sapiens) [9] = molecular target: Torsin-1A (Homo sapiens) (UniProt O14656); assay: small-molecule binders of mutant TOR1A in lysate, primary screen, cell lysate, small-molecule microarray, COS7 lysate, 635/667 nm fluorescence (AID 1150); conditions: COS7 hTOR1A mutant lysate, 635 nm fluorescence, higher = more signal;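 also: score pools 667 nm emission and signal to noise measuring lysate protein binding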
[10] = system: Sonic hedgehog protein (Shh); assay: small-molecule binders of Shh protein, primary screen, biochemical, small-molecule microarray, 635/667 nm fluorescence (AID 1151); conditions: small-molecule microarray binding, 635 nm fluorescence; higher = more signal;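 also: Shh protein binding to compounds spotted on small-molecule microarray slides; score combines spot fluorescence intensity with signal-to-noise across triplicate slides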

Structure (SMILES) | composite z-score [1] | z-score [2] | z-score [3] | z-score [4] | z-score [5] | composite z-score [6] | composite z-score [7] | composite z-score (Torsin-1A (Homo sapiens) [8]) | composite z-score (Torsin-1A (Homo sapiens) [9]) | composite z-score [10]
CC(C)C(O)C1C=CC2C(=O)N(c3ccccc3)C(=O)C2N1Nc1ccc(C#N)cc1 (stereo not given) | 0.612 | 0.388 (inactive) | -0.783 (inactive) | 0.629 (inactive) | 0.813 (inactive) | 0.761 | 0.388 | -0.0618 | 0.719 | 0.0011
CCOC(=O)[C@H]1C[C@H]2O[C@@]23C[C@H]1C(=O)N1CCCC1[C@@H]3O[Si](C)(C)C(C)(C)C (stereo not given in full) | -0.489 | -2.14 (inactive) | 0.209 (inactive) | -1.59 (inactive) | -0.852 (inactive) | -0.266 | -0.245 | -0.235 | -0.178 | 1.1
C=CCOC(=O)[C@@H]1[C@H]2C(=O)O[C@H](c3ccccc3)[C@H](c3ccccc3)N2[C@H](c2ccc(OCCOC(=O)[C@@H]3C[C@@H]4C(=O)N[C@@H](Cc5ccccc5)C(=O)N4[C@@H]3c3cccc(OCCO)c3)cc2)[C@@]12C(=O)Nc1ccc(I)cc12 | 0.867 | -0.166 (inactive) | -0.525 (inactive) | -1.08 (inactive) | 0.0071 (inactive) | -0.184 | 0.35 | 1.3 | 0.731 | 2.16
COc1ccc(CCNC(=O)[C@@]2(c3ccc([N+](=O)[O-])cc3)CC(=O)N(CC34CC5CC(CC(C5)C3)C4)[C@@H]2c2ccc(CO)cc2)cc1 | 0.145 | -5.75 (inactive) | -1.36 (inactive) | -0.062 (inactive) | 0.164 (inactive) | 0.531 | 0.327 | 0.246 | 0.388 | 0.948
C=CC[C@@]1(C(=O)O)N=C(c2ccc(OCCCO)cc2)O[C@@H]1c1ccccc1N=[N+]=[N-] | 0.0886 | -1.41 (inactive) | 0.651 (inactive) | 0.367 (inactive) | -0.432 (inactive) | 1.11 | 0.0697 | -0.115 | 0.251 | -0.203
C=CCNC(=O)[C@@H]1[C@H]2C(=O)O[C@H](c3ccccc3)[C@H](c3ccccc3)N2[C@H](c2ccccc2OCCO)[C@@]12C(=O)Nc1ccc(C#CC3=CCCCC3)cc12 | 0.248 | -6.58 (inactive) | -1.43 (inactive) | -1.42 (inactive) | -1.45 (inactive) | 0.562 | 0.592 | 0.192 | 0.255 | 1.91
COCCOC(=O)N1C(=O)[C@@]2(c3cc(C#CCC(C(=O)OC)C(=O)OC)ccc31)[C@H](c1ccccc1OCCO)N1[C@H](c3ccccc3)[C@H](c3ccccc3)OC(=O)[C@H]1[C@@H]2C(=O)N1CCc2cc(OC)c(OC)cc2C1 | -0.184 | -3.42 (inactive) | -1.52 (inactive) | -1.42 (inactive) | -1.16 (inactive) | 0.226 | -0.0774 | 0.298 | 0.619 | 1.88
CCN(CC)c1ccc(N2CC=CC34O[C@@H]5C=CCCOC(=O)C5[C@H]3C(=O)N(CCCCCO)[C@@H]4C2=O)cc1 (stereo not given in full) | 0.0385 | -0.484 (inactive) | -0.947 (inactive) | 0.593 (inactive) | -0.686 (inactive) | -0.45 | 0.0173 | 0.846 | 0.307 | 0.16
O=C1OCCC=C[C@H]2OC34C=CCN(Cc5ccccc5)C(=O)[C@H]3N(CCCO)C(=O)[C@@H]4C12 (stereo not given in full) | -0.419 | -3.89 (inactive) | -2.36 (inactive) | -1.31 (inactive) | -1.18 (inactive) | -0.399 | -0.128 | -0.8 | -0.586 | -0.174
COc1ccc(C(O)C2C=CC3C(=O)NC(=O)C3N2Nc2ccccn2)cc1OCc1ccccc1 (stereo not given) | -0.125 | 0.716 (inactive) | -0.484 (inactive) | 0.629 (inactive) | 0.124 (inactive) | 0.428 | -0.0256 | -0.209 | 0.435 | 0.0157
CC(c1ccccc1)C(O)C1C=CC2C(=O)NC(=O)C2N1Nc1ccccn1 (stereo not given) | 0.211 | 1.25 (inactive) | -1.1 (inactive) | -0.329 (inactive) | -1.03 (inactive) | 0.0932 | 0.0906 | 0.763 | 0.197 | 0.341
O=C1C[C@@](C(=O)NC2CC2)(c2ccc([N+](=O)[O-])cc2)[C@@H](c2ccc(CO)cc2)N1CC12CC3CC(CC(C3)C1)C2 | 0.382 | -4.42 (inactive) | -0.752 (inactive) | -0.529 (inactive) | -1.12 (inactive) | 0.465 | -0.0736 | 0.477 | -0.176 | 0.777
O=C(OCCF)C1=CCC(c2cccc(Cl)c2)O1 (stereo not given) | 0.236 | -2.33 (inactive) | -0.0826 (inactive) | -0.0137 (inactive) | 0.351 (inactive) | 0.112 | -0.0468 | 1.09 | 2.19 | 0.299
Cc1cc(C)cc(N2C(=O)CS(=O)(=O)C2c2cccc([N+](=O)[O-])c2)c1 (stereo not given) | 0.223 | -2.18 (inactive) | -0.527 (inactive) | -0.0243 (inactive) | -0.494 (inactive) | 1.26 | 0.952 | 0.513 | 0.897 | 0.659
C[C@H]1NC(=O)[C@H](Cc2ccccc2)NC(=O)[C@@]23C(=O)N[C@@H](Cc4ccccc4)C2[C@H](C)[C@@]2(C)O[C@H]2C3/C=C/C/C=C\CNC1=O (stereo not given in full) | -0.182 | -0.679 (inactive) | 0.615 (inactive) | 2.67 (inactive) | -0.522 (inactive) | -0.496 | -0.179 | -0.477 | -0.402 | 0.249
O=C1N(CCS(=O)(=O)c2ccccc2)Cc2ccccc2C[C@]12N=C(c1ccc(OCCCO)cc1)O[C@@H]2c1ccccc1 | 0.775 | -3.53 (inactive) | 0.81 (inactive) | 0.0686 (inactive) | -1.48 (inactive) | 0.196 | 0.537 | 0.916 | 1.02 | 1.51
Cc1ccc(S[C@]2(C(=O)NC3CC3)CC(=O)N(Cc3ccccc3)[C@@H]2c2ccc(CO)cc2)cc1 | -0.144 | 0.103 (inactive) | 0.396 (inactive) | -0.295 (inactive) | 0.473 (inactive) | -0.807 | -0.0762 | -0.559 | -0.906 | -0.863
COc1ccc([Si](C)(C)[C@@H]2[C@@H](CC(=O)N(CCO)Cc3ccccc3)O[C@]3(C(=O)N(C)c4ccccc43)[C@H]2C)cc1 | 0.205 | -4.28 (inactive) | -0.054 (inactive) | 11.9 (active) | 1.37 (inactive) | 0.92 | 0.218 | 0.089 | 0.152 | 1.74
CN(C)C(=O)[C@@]1(CCC(=O)OC(C)(C)C)N=C(c2ccc(OCCCO)cc2)O[C@H]1c1ccccc1 | 0.257 | -4.42 (inactive) | -0.573 (inactive) | 0.195 (inactive) | -1.4 (inactive) | 0.0732 | 0.776 | 0.635 | 1.74 | -0.467
COCCOC(=O)N1C(=O)[C@@]2(c3cc(C#CCNC(N)=O)ccc31)[C@H](c1ccccc1OCCO)N1[C@H](c3ccccc3)[C@H](c3ccccc3)OC(=O)[C@H]1[C@@H]2C(N)=O | 0.116 | -0.895 (inactive) | 0.287 (inactive) | 0.802 (inactive) | 5.24 (inactive) | 0.234 | 0.0422 | 0.198 | 0.41 | 1.8
COCCOC(=O)N1C(=O)[C@@]2(c3cc(C#CCCO)ccc31)[C@H](c1ccccc1OCCO)N1[C@H](c3ccccc3)[C@H](c3ccccc3)OC(=O)[C@H]1[C@@H]2C(=O)N1CCN(c2ncccn2)CC1 | 0.544 | -1.01 (inactive) | 0.566 (inactive) | -0.329 (inactive) | 1.99 (inactive) | 1.41 | 0.262 | 0.0623 | 0.835 | 1.37
C=CCN1C(=O)[C@]2(O[C@H](CCO)[C@@H]([Si](C)(C)c3ccc(OC)cc3)[C@@H]2C)c2cc(NC(=O)[C@H](C)O)ccc21 | 0.276 | -6.12 (inactive) | 1.01 (inactive) | 6.89 (inactive) | -0.144 (inactive) | 0.553 | 0.339 | 0.725 | 0.499 | 1.34
[N-]=[N+]=Nc1ccccc1C[C@]1(C(=O)NCCN2CCOCC2)N=C(c2ccc(OCCCO)cc2)O[C@H]1c1ccccc1 | 0.577 | -2.47 (inactive) | 0.355 (inactive) | 0.4 (inactive) | -0.604 (inactive) | -0.186 | 0.101 | 0.729 | 0.749 | 0.109
COCCCNC(=O)[C@@]1(CCC(=O)OC(C)(C)C)N=C(c2ccc(OCCCO)cc2)O[C@H]1c1ccccc1CN=[N+]=[N-] | 1.01 | -0.0523 (inactive) | 0.0993 (inactive) | -0.538 (inactive) | 0.286 (inactive) | 1.01 | 0.329 | 1.23 | 1.51 | 0.103
CCOC(=O)C[C@H]1[C@H](OC(=O)c2ccc(-c3ccccc3)cc2)[C@@H](NC(=O)c2ccc(-c3ccccc3)cc2)c2cc(OCCCO)ccc2N1C(=O)Cc1ccc(OC)cc1 | 0.0386 | -0.477 (inactive) | -0.402 (inactive) | -0.448 (inactive) | -0.494 (inactive) | 0.745 | 0.0301 | -0.205 | 0.119 | -0.195
COc1ccc(C(=O)Nc2cccc(CN3C(=O)[C@]4(O[C@H](CC(=O)N5CCC[C@H]5CO)[C@@H]([Si](C)(C)c5ccc(OC)cc5)[C@@H]4C)c4ccccc43)c2)cc1 | 0.278 | -5.56 (inactive) | 1.16 (inactive) | 0.105 (inactive) | -0.748 (inactive) | -0.349 | -0.15 | 0.421 | 0.812 | 1.79
CN1CCC(CCCO)=CC1c1ccc(CN2CCCC2)cc1 (stereo not given) | 0.958 | -0.428 (inactive) | -0.692 (inactive) | -0.974 (inactive) | 0.239 (inactive) | 0.825 | 0.0096 | 3.12 | 2.86 | 2.08
Cc1ccc(S[C@]2(C(=O)NCc3ccccc3)CC(=O)N(Cc3ccccc3)[C@@H]2c2ccc(CO)cc2)cc1 | -0.202 | -0.618 (inactive) | 0.395 (inactive) | -0.735 (inactive) | -0.26 (inactive) | -0.926 | -0.0719 | -0.499 | 0.248 | -0.242
